UBC13 polyUb = UBC13 polyubiquitin chain formation inhibitors, primary screen, biochemical, TR-FRET, uHTS. 0.47% of 330,000 active. inhibition, % at 20 µM. AID 485273, 2010. Ubiquitin-conjugating enzyme E2 N (Homo sapiens), P61088; in the data active = inhibition above about 45%, passing the limit was not always enough
sPLA2-III inh = human group III sPLA2 inhibitors, primary screen, biochemical, QFRET, BODIPY PC-A2 liposome substrate. Group 3 secretory phospholipase A2 (Homo sapiens), Q9NZ20. QFRET BODIPY PC-A2 liposome hydrolysis, fluorescence. inhibition, % at 12.2 µM. 0.56% of 370,000 active;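 active = inhibition above mean plus 3 SD of compounds lying within the high and low control bounds, cut at about 19% in these data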;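 note: 0% = median of test compound wells and 100% = no enzyme DMSO wells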
Target sequence (Q9NZ20 whole entry, looked up): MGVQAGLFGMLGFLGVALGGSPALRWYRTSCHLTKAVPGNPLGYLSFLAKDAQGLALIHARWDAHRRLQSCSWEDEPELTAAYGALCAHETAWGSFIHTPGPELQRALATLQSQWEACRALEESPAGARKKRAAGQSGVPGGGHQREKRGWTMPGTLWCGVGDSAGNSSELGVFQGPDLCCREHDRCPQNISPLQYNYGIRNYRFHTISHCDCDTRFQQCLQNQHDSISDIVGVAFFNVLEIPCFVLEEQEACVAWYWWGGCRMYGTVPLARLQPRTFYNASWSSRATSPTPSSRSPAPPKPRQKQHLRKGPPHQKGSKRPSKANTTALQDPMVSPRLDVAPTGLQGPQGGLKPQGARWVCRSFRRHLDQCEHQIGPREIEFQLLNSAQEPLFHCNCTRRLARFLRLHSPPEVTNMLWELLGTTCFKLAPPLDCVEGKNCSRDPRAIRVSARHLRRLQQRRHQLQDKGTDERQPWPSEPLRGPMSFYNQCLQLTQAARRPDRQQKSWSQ
NR3A LBD binder = binders of NR3A ligand-binding domain, primary screen, biophysical, differential scanning fluorimetry, uHTS. AID 1259313, 2017. 2.5% of 340,000 active. NR3A LBD differential scanning fluorimetry, Tm shift; 0% = protein alone, 100% = glycine-bound protein. Tm shift relative to glycine control, % at 25 µM;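 active = melting temperature shift of at least 10% of the positive control shift, at one fixed dose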
SUMO HTRF inh = inhibitors of in vitro SUMOylation cascade, primary screen, biochemical, HTRF, uHTS. HTRF SUMOylation assay, SAE1/SAE2 + UBC9. 0.36% of 290,000 active. inhibition, % at 35 µM; in the data active = inhibition above about 50%, passing the limit was not always enough
An asterisk follows results filed as active; nt = not tested or not shown. This is a sample that favours compounds with a hit; in the whole collection about 3.3% have one here.

SMILES	UBC13 polyUb	sPLA2-III inh	NR3A LBD binder	SUMO HTRF inh
COc1c(O)ccc(/C=C(\C#N)c2nc3ccccc3[nH]2)c1[N+](=O)[O-]	-51	-8	23*	11
N#CC(C(=O)Nc1ccc(Cl)cc1)=C1Nc2ccccc2N1	8	-20	24*	5
O=C(CCc1ccccc1-c1ccccc1CCNC(=O)c1ccc(F)c(F)c1)NCc1ccccc1	nt	3	nt	nt
COc1ccc(/C=C(\C#N)C(=O)OCC(=O)NCc2ccccc2OC)cc1	-5	15	1	nt
O=C(CCCC(=O)NNC(=O)Nc1ccccc1)NNC(=O)Nc1ccccc1	0	1	-2	-7
C[C@H]1[C@@H](c2ccccc2)OC(O)([C@H](Cc2ccccc2)NC(=O)OC(C)(C)C)CN1C (some centres not stated)	nt	-5	nt	nt
Cc1ccc(N=Nc2c(O)ccc3n[nH]nc23)cc1	nt	-35	13*	10
O=C(CN1C(=O)C(=O)N(Cc2ccccc2)C1=O)Nc1ccc(OC(F)F)cc1	0	7	16*	nt
Cc1ccc(C(=O)N2CCOCC2)cc1S(=O)(=O)N1CCOCC1	-1	9	12*	10
N#Cc1ccc(C2=NC(C(F)(F)F)(C(F)(F)F)c3c(n(Cc4ccco4)c(=O)[nH]c3=O)N2)cc1	-2	-40	12*	19
CCOc1ccc(-c2c(C(=O)N/N=C/c3ccc(Cl)cc3)nnn2-c2nonc2N)cc1	3	-16	13*	nt
CCOC(=O)c1sc(NC(=O)c2cc(-c3ccccc3C)nc3ccccc23)c(C#N)c1C	-28	-1	24*	-5
CC(C)CCNC(=S)Nc1ccccn1	11	8	-2	7
COC(=O)c1ccc(-n2nnnc2SCC(=O)N2CCCCC2)cc1	0	0	37*	-41
O=C(NC1CCCCN(Cc2cccc(Cl)c2)C1=O)c1cccc(F)c1 (configuration not stated)	nt	8	nt	nt
COc1ccc(/C=N/Nc2nc3ccccc3o2)cc1O	-10	-17	-4	2
CCOc1ccc(-n2c(=S)sc3c(=O)n(-c4ccc(F)cc4)c(SCC(=O)O)nc32)cc1	-10	-9	15*	1
CCOC(=O)c1cccc(P(C)(C)=O)c1	-1	2	22*	-4
O=C(Cn1cnc2ccccc2c1=O)Nc1nc2ccccc2s1	0	1	2	18
CC(Sc1nc2ccccc2s1)C(=O)Nc1ccc2c(c1)OCO2 (configuration not stated)	1	nt	0	-8
O=C(Nc1c(-c2ccc(F)cc2)nc2ncccn12)c1ccccc1	nt	8	nt	nt
COc1ccc(CNC2CCC23CCCCC3)cc1OC (configuration not stated)	nt	8	nt	nt
N#Cc1nc(Nc2cccc(Cl)c2)c2ncn(C3CCCC3)c2n1	14	12	11*	nt
O=C(NCc1ccc(C(F)(F)F)cc1)O[C@H]1CC[C@@]23CCCN2C(=O)CCC[C@H]3C1	nt	1	nt	nt
CSc1ccc(NC(=O)Nc2ccc(C(=O)NCC(=O)O)cc2)cc1	3	-3	15*	10
SMILES	UBC13 polyUb	sPLA2-III inh	NR3A LBD binder	SUMO HTRF inh
O=C1C=C(c2ccc3cc[nH]c3c2)C[C@@H](c2ccc3c(c2)OCO3)C1	-11	nt	21*	nt
N#C/C(=C\c1ccc(C(=O)O)cc1)c1ccccn1	-1	2	0	19
Cc1ccc2c(c1)C1CS(=O)(=O)N(CC(C)C)C(=O)N1C2 (configuration not stated)	nt	9	nt	nt
COC(=O)c1cc(NS(=O)(=O)c2ccc(N3CCC(C)CC3)c([N+](=O)[O-])c2)cc(C(=O)OC)c1	-6	-1	18*	-8
Cc1cccn2cc(-c3cccc(NC(=O)c4cccs4)c3)nc12	2	-14	23*	-4
O=C(N/N=C/c1cc(Cl)ccc1O)c1ccc(Br)cc1	nt	18	8	14
COc1cc(NC(=O)C2CCCN(S(=O)(=O)c3cc(OC)ccc3OC)C2)cc(OC)c1 (configuration not stated)	nt	-11	nt	nt
COc1ccccc1-c1cnn2c(NCc3ccccc3)cc(C)nc12	-3	-1	10*	14
Oc1ccc(-c2csc(Nc3ccccn3)n2)cc1	3	-7	31*	-9
COc1cc2c3cc1Oc1cc(ccc1O)C[C@@H]1c4c(cc(OC)c(O)c4Oc4ccc(cc4)C[C@@H]3N(C)CC2)CC[N+]1(C)C	nt	13	nt	nt
O=c1cc(-c2ccc(O)cc2)oc2cc(O)cc(O)c12	29	8	17*	nt
O=c1[nH]c2cc([N+](=O)[O-])ccc2c2ccc([N+](=O)[O-])cc12	nt	-8	13*	nt
C#CCOCCOCCOCCNc1nc(N2CCN(C(=O)[C@H](CCCCN)n3cc([C@@H](N)CO)nn3)CC2)nc(N2CCN(C(=O)[C@H](Cc3cc4ccccc4[nH]3)n3cc([C@@H](N)Cc4ccc(O)cc4)nn3)CC2)n1	106*	nt	nt	-1
S=C(NCCc1ccccc1)N1CCCC1	-6	2	0	nt
CCOC(=O)Cn1cc(CN2C(C(=O)OC)CN(Cc3ccc(OC)cc3)CCS2(=O)=O)nn1 (configuration not stated)	nt	11	nt	nt
Cn1c(N)c(C(=O)N/N=C/c2ccccc2)sc1=S	2	12	33*	7
CCC(CO)Nc1cccc2c1S(=O)(=O)N(Cc1cn(Cc3cccc(F)c3)nn1)Cc1ccccc1O2 (configuration not stated)	nt	-23	nt	nt
COc1ccc2c(c1)C[C@@H](CON1C(C)(C)CCCC1(C)C)N2S(=O)(=O)c1ccc(C)cc1	nt	-5	nt	nt
O=C1/C(=C/c2ccc(O)c([N+](=O)[O-])c2)SC(=S)N1Cc1ccccc1	-201	-2	498*	50
CCCSc1nnc(-c2ccco2)n1C	nt	1	nt	nt
Cc1ccc(C(=O)NCC(=O)Nc2ccc(C)c(S(=O)(=O)Nc3ccc(Cl)cc3)c2)s1	-3	-53	11*	2
Cc1ccc(NC(=O)C(C)OC(=O)c2ccc(NS(=O)(=O)c3ccc(F)c(F)c3)cc2)cc1 (configuration not stated)	-5	-78	28*	-1
CC(C)c1ccc2[nH]c(O)c(N=NC(=O)c3cccc(S(=O)(=O)Nc4ccc(Cl)cc4)c3)c2c1	-29	-7	43*	21
O=C(NCCCO)C(=O)NCC1OCCCN1S(=O)(=O)c1cccs1 (configuration not stated)	-1	-2	0	6
Cc1ccsc1/C=N/Nc1nc2ccccc2s1	-6	6	24*	16
